Assay results from PubChem BioAssay AID624094 (National Center for Advancing Translational Sciences (NCATS), 2012).
Results filed as inconclusive are left out. The source made the active and inactive calls. Calls follow the shape of the dose curve; as a rule, active = well fitted inhibition curve with a large enough effect; inconclusive = small, poorly fitted or top-dose-only effect; inactive = flat fitted curve, though single readings scatter.

biological target: Dual specificity protein kinase CLK4 (Homo sapiens) (UniProt Q9HAZ1); experiment: Confirmation Assay for Inhibitors of Clk4 (Kinase-Glo Assay): KU probe; conditions: recombinant Clk4, Kinase-Glo ATP luminescence; series mostly up to 76.9 µM
Method: NIH Molecular Libraries Probe Production Centers Network [MLPCN] NIH Chemical Genomics Center [NCGC] MLPCN Grant: 1R03MH084827-01 Assay Submitter (PI): Tom Misteli NCGC Assay Overview: Clk4 (Invitrogen, cat# PV3839) was assayed using ATP and the RS repeat peptide (AnaSpec cat # 61722) as substrates. Following the Clk4 reaction, the remaining ATP levels were detected using Promega Kinase-Glo technology wherein the remaining ATP from the kinase reaction is detected using Ultra-Glo luciferase and D-luciferin which generates a bioluminescence signal from the ATP.
NCGC Assay Protocol Summary: Two uL/well of substrate-buffer solution (100 uM RS peptide, 1 uM ATP, 25 mM Tris pH7.5, 10 mM MgCl2, 0.5 mM EGTA, 2.5 mM DTT, 0.01% Triton X-100 final concentration) was dispensed into 1536-well, assay plates (Greiner, solid white medium-binding plates) with Aurora Discovery BioRAPTR Flying Reagent Dispenser (FRD; Beckton-Dickenson). Using a Kalypsys pin tool equipped with a 1536-pin tool, 23 nL of compound solution was transferred to the assay plate. One uL/ well Clk4-buffer solution (25 nM Clk4, 25 mM Tris pH 7.5, 10 mM MgCl2, 0.5 mM EGTA, 2.5 mM DTT, 0.01% Triton X-100, final concentrations) was then added using the FRD yielding a total kinase reaction volume of 3 uL/ well. After 4.5 hours of room temperature incubation, 3 uL Kinase-Glo reagent was added for a final assay volume of 6 uL/ well. Luminescence was detected with the ViewLux plate reader (Perkin Elmer, Waltham, MA) after 5 min incubation using a 5 second exposure time and 2x binning.

Sequence of Dual specificity protein kinase CLK4 (Homo sapiens) (Q9HAZ1 whole entry, looked up): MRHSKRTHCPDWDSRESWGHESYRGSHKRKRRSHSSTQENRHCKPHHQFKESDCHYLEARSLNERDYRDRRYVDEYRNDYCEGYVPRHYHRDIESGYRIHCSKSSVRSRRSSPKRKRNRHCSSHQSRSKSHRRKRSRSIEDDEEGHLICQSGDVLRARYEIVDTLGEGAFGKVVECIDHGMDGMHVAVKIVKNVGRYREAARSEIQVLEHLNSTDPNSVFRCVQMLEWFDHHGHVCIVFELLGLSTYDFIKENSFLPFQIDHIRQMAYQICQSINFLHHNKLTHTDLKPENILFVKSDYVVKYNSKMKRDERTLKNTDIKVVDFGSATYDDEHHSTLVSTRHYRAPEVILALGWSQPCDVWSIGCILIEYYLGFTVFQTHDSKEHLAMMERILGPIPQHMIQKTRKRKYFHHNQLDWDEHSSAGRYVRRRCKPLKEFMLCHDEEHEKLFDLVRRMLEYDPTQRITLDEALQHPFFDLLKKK

| Structure (SMILES) | Potency |
| --- | --- |
| Clc1ccc(CNc2cc(-c3ccc4c(c3)OCO4)ncn2)cc1 | 2320 nM (active) |
| c1nc(NC[C@@H]2CCCO2)c2cc(-c3ccc4c(c3)OCO4)ccc2n1 | 29.2 nM (active) |
| O=C(O)c1ccc(-c2ccc3ncnc(NCc4nccs4)c3c2)o1 | 923 nM (active) |
| c1ccc(CNc2ccnc(-c3ccc4c(c3)OCO4)n2)cc1 | 23200 nM (active) |
| COc1ccc(CNc2ccnc(-c3cccc(OC)c3)n2)cc1 | 23200 nM (active) |
| O=C(Nc1ccnc(-c2ccc3c(c2)OCO3)n1)c1cnc(Cl)c(Cl)c1 | inactive |
| CN(CC1CCCCO1)c1ncnc2ccc(-c3ccc4c(c3)OCO4)cc12 (stereo not given) | 46.3 nM (active) |
| Clc1ccc(CNc2ccnc(-c3ccc4c(c3)OCO4)n2)cc1Cl | 13000 nM (active) |
| COc1ccc(CNc2ccnc(-c3c(C)noc3C)n2)cc1 | inactive |
| c1nc(NCC2CCCCO2)c2cc(-c3ccc4c(c3)OCO4)ccc2n1 (stereo not given) | 29.2 nM (active) |
| Clc1ccc(CNc2ncncc2-c2ccc3c(c2)OCO3)cc1Cl | 582 nM (active) |
| Cc1ccc(CNc2ccnc(-c3cccc(C#N)c3)n2)cc1 | 23200 nM (active) |
| c1cncc(CNc2ccnc(-c3ccc4[nH]ncc4c3)n2)c1 | 146 nM (active) |
| FC(F)(F)c1cccc(Nc2nccc(-c3ccc4c(c3)OCO4)n2)c1 | 65.4 nM (active) |
| Cc1csc(CNc2ncnc3ccc(-c4ccc(C(=O)O)o4)cc23)n1 | 292 nM (active) |
| c1nc(NCCC2CCCO2)c2cc(-c3ccc4c(c3)OCO4)ccc2n1 (stereo not given) | 51.9 nM (active) |
| c1nc(NCC2CCCOC2)c2cc(-c3ccc4c(c3)OCO4)ccc2n1 (stereo not given) | 65.4 nM (active) |
| COc1cccc(-c2nccc(NCc3ccc(C)cc3)n2)c1 | 23200 nM (active) |
| CCN(C)c1ncnc2ccc(-c3ccc4c(c3)OCO4)cc12 | 36.8 nM (active) |
| Fc1ccc(CNc2ccnc(-c3ccc4c(c3)OCO4)n2)cc1F | 18400 nM (active) |

| Structure (SMILES) | Potency |
| --- | --- |
| COc1ccc(CNc2ccnc(-c3ccc(N(C)C)cc3)n2)cc1 | inactive |
| Cc1csc(CNc2ncnc3ccc(-c4ccc(CO)o4)cc23)n1 | 923 nM (active) |
| Fc1ccc(CNc2ccnc(-c3ccc4c(c3)OCO4)n2)cc1Br | 13000 nM (active) |
| c1coc(CNc2ncnc3ccc(-c4ccc5c(c4)OCO5)cc23)c1 | 46.3 nM (active) |
| CN(C)c1ccc(-c2nccc(NCc3ccc(Cl)cc3)n2)cc1 | inactive |
| Cc1noc(C)c1-c1ncccn1 | inactive |
| Clc1ccc(CNc2nccc(-c3ccc4c(c3)OCO4)n2)cc1Cl | 41.2 nM (active) |
| Clc1ccc(Nc2nccc(-c3ccc4c(c3)OCO4)n2)cc1 | 368 nM (active) |
| CN(C)c1ccc(-c2ncccn2)cc1 | inactive |
| COc1cccc(-c2nccc(NCc3ccc(Cl)cc3)n2)c1 | 13000 nM (active) |
| Clc1cc(Cl)cc(CNc2ccnc(-c3ccc4c(c3)OCO4)n2)c1 | 4120 nM (active) |
| FC(F)(F)c1cc(Br)cc(Nc2nccc(-c3ccc4c(c3)OCO4)n2)c1 | 130 nM (active) |
| O=C(O)c1ccc(-c2ccc3ncnc(NCC4CCCO4)c3c2)o1 (stereo not given) | 654 nM (active) |
| COc1ccc(CNc2ccnc(-c3cccc(C#N)c3)n2)cc1 | 9230 nM (active) |
| Brc1cc(Br)cc(CNc2nccc(-c3ccc4c(c3)OCO4)n2)c1 | 36.8 nM (active) |
| c1cncc(CNc2nccc(-c3ccc4c(c3)OCO4)n2)c1 | 23.2 nM (active) |
| CC(C)(C)CNc1ncnc2ccc(-c3ccc(C(=O)O)o3)cc12 | 463 nM (active) |
| COc1ccc(-c2nccc(NCc3ccc(Cl)c(Cl)c3)n2)cc1 | 11600 nM (active) |
| c1cncc(CNc2cc(-c3ccc4c(c3)OCO4)ncn2)c1 | 6540 nM (active) |
| O=C(O)c1ccc(-c2ccc3ncnc(N4CCOCC4)c3c2)o1 | 582 nM (active) |
